From PubChem BioAssay
TIM10 inh: inhibits growth of TIM10 yeast strain; inhibition, % at 10 µM; actives 1.4% (n = 330,000); S. cerevisiae TIM10 strain growth, BacTiter-Glo luminescence, 24 h; AID 463195;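 active means inhibition of 40% or more at the single tested concentration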;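 further: wild-type TIM10 isogenic control strain grown at permissive 25 °C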
NLRP3 yeast inh: NALP3 inhibition in yeast | inhibition, % at 10 µM | actives 0.39% (n = 330,000) | Yeast reconstituted NLRP3/ASC/caspase-1, beta-gal luminescence, 24 h | AID 2825;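 active means inhibition of 50% or more; inactive means inhibition below 50%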;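 further: plate controls were induced DMSO wells for no effect and uninduced yeast grown without galactose for full effect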
tim10-1 inh: growth inhibitors of tim10-1 mutant yeast; S. cerevisiae tim10-1 ts strain growth, BacTiter-Glo, 24 h; inhibition, % at 20 µM; actives 2.2% (n = 330,000);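 active means inhibition of at least 40%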;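 further: mutant grown at 25 °C; 0% = DMSO wells with yeast and 100% = wells holding no yeast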
NALP1 inh: blocks the NALP1 inflammasome reconstituted in yeast; S. cerevisiae NALP1/ASC/caspase-1 growth, X-gal OD620, 72 h; inhibition, % at 10 µM; actives 0.61% (n = 280,000); in the data active means inhibition mostly above about 24%, no sharp cut-off; inactive means mostly below about 32%
tim23-1 inh: inhibits growth of tim23-1 mutant yeast; S. cerevisiae tim23-1 growth, BacTiter-Glo luminescence, 24 h; inhibition, % at 20 µM; actives 1.3% (n = 330,000); AID 463212;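 active means growth inhibition of the mutant yeast at or above 50%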;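 further: temperature-sensitive mutant grown at 25 °C; plate controls were DMSO-treated mutant yeast for no effect and medium wells lacking yeast for full effect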
tim10-1 conf: tim10-1 yeast growth inhibition, confirmed | shares compounds with tim10-1 inh | S. cerevisiae tim10-1 ts strain growth, BacTiter-Glo, 24 h | inhibition, % at 20 µM | actives 56% (n = 7,400);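 active means inhibition of yeast growth at or above a set limit in either of two repeat tests at 20 µM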;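 further: tim10-1 mutant grown at permissive 25 °C to find synthetic lethal compounds; 0% = DMSO yeast wells and 100% = medium wells without yeast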
TIM10 conf: TIM10 yeast growth inhibition, confirmed | inhibition, % at 10 µM | S. cerevisiae tim10 strain growth, BacTiter-Glo luminescence, 24 h | AID 463215 | actives 63% (n = 4,600) | shares compounds with TIM10 inh;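 active means inhibition of yeast growth at or above a set limit in either of two replicates at 10 µM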;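 further: this counterscreen used the strain with wild-type TIM10; 0% = yeast with DMSO and 100% = medium wells lacking yeast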
tim23-1 confirm: tim23-1 yeast growth inhibition, confirmed; shares compounds with tim23-1 inh; S. cerevisiae tim23-1 growth, BacTiter-Glo luminescence, 24 h; inhibition, % at 20 µM; actives 83% (n = 4,400); AID 463218;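 active means inhibition above about 39% in either of two replicate wells at 20 µM, limit read from the data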;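 further: temperature-sensitive tim23-1 mutant grown at 25 °C; 0% = DMSO wells with yeast and 100% = medium wells without yeast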
Active calls of the source: *; . = no result given. Compounds with a hit are over-represented: about 4% of the library has one in this group of screens.

SMILES	TIM10 inh	NLRP3 yeast inh	tim10-1 inh	NALP1 inh	tim23-1 inh	tim10-1 conf	TIM10 conf	tim23-1 confirm
CC(C)(C)OC(=O)NN1CC(=O)N2Cc3[nH]c4ccccc4c3C[C@H]2C1=O	7	9	14	3	14	.	.	.
C=CCNC(=O)/C(C#N)=C\c1cc(Cl)c(OCC)c(OC)c1	67*	34	79*	40	82*	79*	73*	84*
C=CCn1c(O)c(/C=C2\C=NN=C2c2ccccc2)sc1=S	25	24	43*	1	51*	35*	.	51*
Cc1ccccc1/C(N)=N/OC(=O)c1cccs1	70*	-6	61*	27	68*	50*	-11	48*
COc1ccc(/C=C2\Sc3ccc(C(=O)NC4CC4)cc3N(C)C2=O)cc1OC	18	14	2	22	16	.	.	.
Cc1ccc2cc(C=C(C#N)C#N)c(N3CCCCC3)nc2c1	45*	3	55*	-6	75*	45*	25	73*
CCn1ncc([N+](=O)[O-])c1C(=O)Nc1c(C)cccc1C	-2	0	-13	-4	-1	.	.	.
CC(C)NC(=O)Nc1cccc2c1O[C@H](CN(C)C(=O)NC(C)C)[C@@H](C)CN([C@H](C)CO)C2=O	2	3	-14	.	2	.	.	.
Cc1ccc(S(=O)(=O)Nc2cc(Cl)c(O)c3ncccc23)cc1	45*	20	62*	6	73*	29	49*	82*
COc1ccc(/C(N)=N/OC(=O)/C=C/c2ccccc2)cc1	61*	-10	62*	-15	80*	41*	68*	72*
O=C1CS(=O)(=O)N(Cc2cccc(F)c2)c2ccc(Br)cc21	34	29	48*	.	66*	48*	.	-6
S=c1[nH]nc(C2CCCCC2)n1/N=C/C=C/c1ccccc1	39	24	54*	13	57*	31	.	37
COc1cc(/C=C2\COC/C(=C\c3ccc(O)c(OC)c3)C2=O)ccc1O	67*	43	71*	-8	69*	68*	61*	82*
Cc1cccc(OCC(=O)O/N=C(\N)Cc2ccc([N+](=O)[O-])cc2)c1	32	22	15	4	25	.	.	.
O=C(O)COc1ccccc1/C=N/NC(=O)CN1CCN(S(=O)(=O)c2ccc(Br)cc2)CC1	4	-2	-3	.	5	.	.	.
CC(C)Sc1nc2c(cnn2-c2ccc(Cl)cc2)c(=O)[nH]1	12	16	13	14	-8	.	.	.
COc1ccc(NCc2nc3ccccc3n2CCOc2ccccc2)cc1	14	28	49*	33	77*	40*	.	81*
COc1ccccc1C(=O)NCC(=O)OCC(=O)N(CC(C)C)c1c(N)n(Cc2ccccc2)c(=O)[nH]c1=O	9	5	7	.	6	.	.	.
CCc1ccc(S(=O)(=O)/N=C2\C=C(NS(=O)(=O)c3ccccc3)C(=O)c3ccccc32)cc1	18	12	34	14	35	.	.	.
NC(=S)N/N=C/c1ccc(-c2cc(Cl)ccc2Cl)o1	45*	17	44*	-1	54*	18	39*	62*
O=C(Nc1ncc([N+](=O)[O-])s1)c1ccco1	46*	32	40*	14	53*	40*	23	48*
CCOC(=O)c1ccc2c(c1)nc(-c1ccccn1)n2CC	4	21	-21	13	36	.	.	.
CC(C)COC(=O)C(C#N)c1nc2ccccc2nc1N1CCN(Cc2ccccc2)CC1 (stereo not drawn)	39	21	42*	-16	51*	12	.	21
N/C(=N\OC(=O)c1ccc(Cl)cc1Cl)c1ccccc1	87*	18	62*	8	82*	55*	84*	78*
COc1ccc2c(c1)CC/C2=N\OC(=O)c1ccccc1OC	71*	7	53*	-3	81*	38*	80*	79*
SMILES	TIM10 inh	NLRP3 yeast inh	tim10-1 inh	NALP1 inh	tim23-1 inh	tim10-1 conf	TIM10 conf	tim23-1 confirm
O=C(Nc1ccc(Nc2ccccc2)cc1)c1ccc(Cl)c([N+](=O)[O-])c1	23	24	46*	14	73*	28	.	57*
O=C(Nc1cc(C(F)(F)F)ccc1-n1cncn1)c1ccc([N+](=O)[O-])o1	47*	13	73*	.	54*	64*	57*	-16
O=C(N/N=C/c1cccc(Br)c1)c1ccc(Cn2cc(Br)cn2)o1	68*	5	49*	35	76*	60*	81*	83*
Cc1nc2ccccc2c(=O)n1NC(=O)c1ccc(Cl)c(Cl)c1	19	-12	23	-8	44	.	.	.
O=C(COC(=O)Cn1cc(C(F)(F)F)ccc1=O)Nc1ccccc1	10	12	7	.	13	.	.	.
Cc1ccc2nc(-c3ccccc3)cc(C(=O)NCC(c3ccco3)N(C)C)c2c1 (stereo not drawn)	-4	4	9	.	19	.	.	.
CCOC(=O)c1nnsc1NC(C)=O	0	5	6	27	-7	.	.	.
Cc1ccccc1OCCCN1C(=O)C(=O)c2cccc(C)c21	26	16	54*	9	74*	39*	.	27
CCc1ccc2oc(-c3cc(N)ccc3Cl)nc2c1	50*	8	44*	7	56*	27	23	47*
C=CC[C@@H](CC(=O)OC(C)(C)C)C(=O)OC[C@@H]1CCCN1C(=O)[C@@H](CC=C)CC(=O)N(CCO)Cc1ccccc1	11	4	18	.	28	.	.	.
COc1ccc(S(=O)(=O)Nc2cc3c4c(c2)CCC(=O)N4CCC3)cc1C	15	5	3	.	-5	.	.	.
CCCC(NC(=O)c1c(C)noc1C)C12CC3CC(CC(C3)C1)C2 (stereo not drawn)	20	-2	40	6	32	.	.	.
Cc1ccc2c(c1)C(c1ccccc1)N(C(=O)c1ccc(Br)cc1)CC(=O)N2 (stereo not drawn)	.	.	.	12	.	.	.	.
CC(C)(C)NS(=O)(=O)c1ccc(OCC(=O)NCCC2=CCCCC2)cc1	23	11	25	-12	33	.	.	.
O=C(N/N=C/c1cccnc1)c1cc(-c2ccc(Br)cc2)nc2ccccc12	5	13	30	12	37	.	.	.
CCOC(=O)/C(C#N)=C/c1cc2ccccc2nc1N1CCCCC1	12	-10	30	-2	23	.	.	.
c1ccc(COc2ccc(OCCCCN3CCCC3)cc2)cc1	-9	17	-15	45	-10	.	.	.
